Data from the supplement of paper PMC12494721.
Structures can show the parent of a compound that is named as a salt.

Key:
Details in all cases: incubation time: 27 h, anaerobic, 37 °C;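 for the amine columns active = adjusted P below 0.05 in both replicates with a change the same way and a mean fold change under 0.8 or over 1.25; inactive = the rest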
[1] = system: Clostridium sporogenes DSM 1664; test: growth (OD595) fold change vs plate DMSO controls (fold change (ratio)); higher = more growth
How it was run: (§1)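 The 96-well mGAM cultures had been kept anaerobic for 27 h at 37 °C before being shaken and read at 595 nm. Blank subtraction, compound background correction with 20 µM compound solutions in water, and a calibration factor of 5 turned the readings into OD. Growth is given as the fold change versus the median of plate DMSO controls. Fold changes above 1.5 were set to NA, and the values are means of 2 biological replicates.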

[2] = system: Escherichia coli IAI1; test: as above
How it was run: as §1

[3] = system: Klebsiella aerogenes DSM 30053; test: as above
How it was run: as §1

[4] = system: Ruminococcus gnavus DSM 108212; test: as above
How it was run: as §1

[5] = system: Klebsiella aerogenes DSM 30053; test: fold change of Histamine concentration vs plate DMSO controls (fold change (ratio)); higher = more amine produced, active = hit call of the paper (significant change in both replicates, either direction)
How it was run: (§2)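 Using LC–triple-quadrupole MS with dynamic MRM, amines were quantified against external calibration curves and corrected for drift within each batch. Samples were whole anaerobic mGAM cultures of four gut strains, grown 27 h at 37 °C from OD 0.1 before 1:1 dilution, extracted with cold acetonitrile/methanol containing 0.1% formic acid and centrifuged. Compounds were present at 20 µM final (sweeteners at 50 µM final). The numbers are fold changes versus plate DMSO controls, each the mean of 2 biological replicates.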

[6] = system: Clostridium sporogenes DSM 1664; test: fold change of Tryptamine concentration vs plate DMSO controls (fold change (ratio)); higher = more amine produced, active = hit call of the paper (significant change in both replicates, either direction)
How it was run: as §2

[7] = system: Ruminococcus gnavus DSM 108212; test: as above
How it was run: as §2

[8] = system: Escherichia coli IAI1; test: fold change of Putrescine concentration vs plate DMSO controls (fold change (ratio)); higher = more amine produced, active = hit call of the paper (significant change in both replicates, either direction)
How it was run: as §2

[9] = system: Klebsiella aerogenes DSM 30053; test: as above
How it was run: as §2

[10] = system: Escherichia coli IAI1; test: fold change of Cadaverine concentration vs plate DMSO controls (fold change (ratio)); higher = more amine produced, active = hit call of the paper (significant change in both replicates, either direction)
How it was run: as §2

[11] = system: Klebsiella aerogenes DSM 30053; test: as above
How it was run: as §2

[12] = system: Ruminococcus gnavus DSM 108212; test: fold change of 2-Phenylethylamine concentration vs plate DMSO controls (fold change (ratio)); higher = more amine produced, active = hit call of the paper (significant change in both replicates, either direction)
How it was run: as §2

Row | Compound | growth [1] | growth [2] | growth [3] | growth [4] | fold change of Histamine concentration [5] | fold change of Tryptamine concentration [6] | fold change of Tryptamine concentration [7] | fold change of Putrescine concentration [8] | fold change of Putrescine concentration [9] | fold change of Cadaverine concentration [10] | fold change of Cadaverine concentration [11] | fold change of 2-Phenylethylamine concentration [12]
1 | CCCCCCCC/C=C\CCCCCCCC(N)=O [Oleamide] (20 µM) | 0.884 | 0.989 | 1.01 | 0.968 | 0.969 (inactive) | 1.01 (inactive) | 0.895 (inactive) | 1.02 (inactive) | 1.01 (inactive) | 1.06 (inactive) | 1 (inactive) | 0.862 (inactive)
2 | CCOC(=O)NNc1nncc2ccccc12 [Todralazine hydrochloride] (20 µM) | 0.521 | 1.14 | 1.04 | 1 | 0.967 (inactive) | 0.506 (inactive) | 0.955 (inactive) | 1.02 (inactive) | 0.984 (inactive) | 1.04 (inactive) | 1.01 (inactive) | 1.03 (inactive)
3 | CN(C)C(=O)C(CCN1CCC(O)(c2ccc(Cl)cc2)CC1)(c1ccccc1)c1ccccc1 [Loperamide hydrochloride] (20 µM) | 1.1 | 1.04 | 1.05 | 0.853 | 0.935 (inactive) | 0.976 (inactive) | 0.949 (inactive) | 1 (inactive) | 0.963 (inactive) | 1.02 (inactive) | 1.02 (inactive) | 0.915 (inactive)
4 | CC(C(=O)O)c1ccc(-c2ccccc2)c(F)c1 (centres undefined) [Flurbiprofen] (20 µM) | 0.961 | 1 | 1 | 1.02 | 1.07 (inactive) | 1.02 (inactive) | 0.937 (inactive) | 1.06 (inactive) | 1.03 (inactive) | 1 (inactive) | 1.01 (inactive) | 0.882 (inactive)
5 | CC(=O)OCC(CCn1cnc2cnc(N)nc21)COC(C)=O [Famciclovir] (20 µM) | 0.805 | 1.06 | 0.981 | 0.993 | 1.15 (inactive) | 1.03 (inactive) | 1.05 (inactive) | 1.03 (inactive) | 1.01 (inactive) | 1.01 (inactive) | 0.979 (inactive) | 1.04 (inactive)
6 | CCOC(=O)c1c(N)sc2c1CCN(Cc1ccccc1)C2 [Tinoridine hydrochloride] (20 µM) | 1.15 | 0.977 | 0.967 | 1.14 | 1.03 (inactive) | 0.982 (inactive) | 0.922 (inactive) | 1.01 (inactive) | 1 (inactive) | 0.954 (inactive) | 0.976 (inactive) | 0.875 (inactive)
7 | Cc1c(Cl)cccc1Nc1ccccc1C(=O)O [Tolfenamic acid] (20 µM) | 1.18 | 1.01 | 1.06 | 1.14 | 0.917 (inactive) | 0.901 (inactive) | 0.951 (inactive) | 1.07 (inactive) | 0.984 (inactive) | 1.07 (inactive) | 1.01 (inactive) | 0.937 (inactive)
8 | O=C(Oc1cccc2cccnc12)c1ccccc1 [Benzoxiquine] (20 µM) | 1.09 | 0.939 | 1.04 | 1.13 | 0.957 (inactive) | 1.03 (inactive) | 1.03 (inactive) | 0.984 (inactive) | 1.02 (inactive) | 0.995 (inactive) | 1.01 (inactive) | 1.07 (inactive)
9 | C=C(CC)C(=O)c1ccc(OCC(=O)O)c(Cl)c1Cl [Ethacrynic acid] (20 µM) | 1.11 | 0.984 | 1.01 | 1.19 | 0.964 (inactive) | 1.01 (inactive) | 0.941 (inactive) | 0.972 (inactive) | 1.03 (inactive) | 0.985 (inactive) | 0.999 (inactive) | 0.917 (inactive)
10 | Cn1c(NCCN(CCO)CCCc2ccc([N+](=O)[O-])cc2)cc(=O)n(C)c1=O [Nifekalant] (20 µM) | 1.11 | 1.06 | 1.08 | 1.22 | 0.994 (inactive) | 1.01 (inactive) | 1.01 (inactive) | 1.04 (inactive) | 1.02 (inactive) | 0.971 (inactive) | 1.01 (inactive) | 0.997 (inactive)
11 | CCOc1ccc2nc(S(N)(=O)=O)sc2c1 [Ethoxzolamide] (20 µM) | 0.955 | 0.957 | 0.989 | 0.925 | 1.04 (inactive) | 0.934 (inactive) | 0.994 (inactive) | 1.27 (inactive) | 0.997 (inactive) | 0.981 (inactive) | 0.989 (inactive) | 1 (inactive)
12 | CCC(=O)O[C@@H](O[P@](=O)(CCCCc1ccccc1)CC(=O)N1C[C@H](C2CCCCC2)C[C@H]1C(=O)O)C(C)C [Fosinopril] (20 µM) | 1.01 | 1.09 | 1.05 | 1.08 | 1.06 (inactive) | 0.979 (inactive) | 1.05 (inactive) | 1.3 (inactive) | 1.01 (inactive) | 0.939 (inactive) | 1 (inactive) | 1.08 (inactive)
13 | Nc1ccn([C@H]2CC[C@@H](CO)O2)c(=O)n1 [Zalcitabine] (20 µM) | 1.05 | 1.04 | 0.995 | 0.997 | 1.03 (inactive) | 1.02 (inactive) | 1.04 (inactive) | 1.09 (inactive) | 0.978 (inactive) | 0.975 (inactive) | 0.997 (inactive) | 1.02 (inactive)
14 | O=C(Cn1cnnn1)N[C@@H]1C(=O)N2C(C(=O)O)=C(CSc3nncs3)CS[C@H]12 [Ceftezole] (20 µM) | 0 | 0.855 | 1.05 | 0.188 | 0.895 (inactive) | 0.0131 (active) | 0.114 (active) | 0.749 (inactive) | 0.967 (inactive) | 1.61 (inactive) | 1.04 (inactive) | 0.105 (active)
15 | CNCCC(Oc1ccccc1OC)c1ccccc1 (centres undefined) [Nisoxetine hydrochloride] (20 µM) | 0.994 | 0.74 | 0.914 | 0.975 | 1.02 (inactive) | 0.993 (inactive) | 1.01 (inactive) | 0.707 (inactive) | 0.978 (inactive) | 1.18 (inactive) | 0.983 (inactive) | 0.92 (inactive)
16 | NNc1nncc2ccccc12 [Hydralazine hydrochloride] (20 µM) | 0.972 | 0.997 | 1 | 0.792 | 1.07 (inactive) | 0.967 (inactive) | 1.03 (inactive) | 0.983 (inactive) | 1.01 (inactive) | 0.997 (inactive) | 0.994 (inactive) | 0.96 (inactive)
17 | CCCCc1oc2ccc(NS(C)(=O)=O)cc2c1C(=O)c1ccc(OCCCN(CCCC)CCCC)cc1 [Dronedarone hydrochloride] (20 µM) | 0.948 | 1.09 | 1.02 | 0.895 | 0.99 (inactive) | 0.925 (inactive) | 0.8 (inactive) | 1.16 (inactive) | 1 (inactive) | 0.996 (inactive) | 1.01 (inactive) | 0.957 (inactive)
18 | C/C=C(/C(=C/C)c1ccc(O)cc1)c1ccc(O)cc1 [Dienestrol] (20 µM) | 1.09 | 1.01 | 1.04 |  | 1.02 (inactive) | 0.782 (inactive) | 0.285 (active) | 1.06 (inactive) | 0.995 (inactive) | 1.02 (inactive) | 1.03 (inactive) | 0.344 (inactive)
19 | CCC(C)(C)C(=O)O[C@H]1C[C@@H](C)C=C2C=C[C@H](C)[C@H](CC[C@@H]3C[C@@H](O)CC(=O)O3)[C@H]21 [Simvastatin] (20 µM) | 1.01 | 1.05 | 1.25 |  | 0.919 (inactive) | 0.967 (inactive) | 0.995 (inactive) | 1 (inactive) | 1.03 (inactive) | 1 (inactive) | 1.03 (inactive) | 0.991 (inactive)
20 | O=C(NCCN1CCOCC1)c1ccc(Cl)cc1 [Moclobemide] (20 µM) | 1.03 | 0.993 | 0.971 | 1.21 | 1.06 (inactive) | 1.04 (inactive) | 1.03 (inactive) | 1 (inactive) | 1.01 (inactive) | 1.01 (inactive) | 0.987 (inactive) | 1.03 (inactive)
21 | OCCOCCN1CCN(C(c2ccccc2)c2ccc(Cl)cc2)CC1 (centres undefined) [Hydroxyzine dihydrochloride] (20 µM) | 1.07 | 1.01 | 1.05 | 0.906 | 0.909 (inactive) | 1.01 (inactive) | 1.02 (inactive) | 0.98 (inactive) | 0.966 (inactive) | 0.968 (inactive) | 1.02 (inactive) | 1.06 (inactive)
22 | O=C(Nc1ccc([N+](=O)[O-])cc1Cl)c1cc(Cl)ccc1O [Niclosamide] (20 µM) | 0.924 | 1.12 | 1.1 | 0.78 | 0.97 (inactive) | 1.02 (inactive) | 0.887 (inactive) | 1.22 (inactive) | 1.03 (inactive) | 1.31 (active) | 0.992 (inactive) | 0.934 (inactive)
23 | Clc1cc(Cl)c(OCC#CI)cc1Cl [Haloprogin] (20 µM) | 0.986 | 0.942 | 0.967 |  | 1.01 (inactive) | 0.977 (inactive) | 0.777 (inactive) | 1.09 (inactive) | 0.953 (inactive) | 1.04 (inactive) | 0.987 (inactive) | 0.861 (inactive)
24 | O=C1C(=O)c2ccccc2C(O)=C1C1CCC(c2ccc(Cl)cc2)CC1 (centres undefined) [Atovaquone] (20 µM) | 1.24 | 1.02 | 1.07 |  | 1.01 (inactive) | 0.793 (inactive) | 0.753 (active) | 0.973 (inactive) | 1.03 (inactive) | 0.989 (inactive) | 1 (inactive) | 0.747 (active)
